PubChem BioAssay AID2551 (National Center for Advancing Translational Sciences (NCATS), 2010)
About 17,000 (5.5%) of roughly 310,000 compounds were called active. Entries that show only a call come without a potency. About 11% were inconclusive and are not listed. The sample holds actives, similar compounds and a random draw of the others, so the mix is not that of the screen. A number with no mark means an inactive call. Calls come from the whole dose curve; as a rule, active = well fitted inhibition curve with a large enough effect; inconclusive = small, poorly fitted or top-dose-only effect, or effect the other way; inactive = no such curve, though single readings can be large or run the other way.

molecular target: Nuclear receptor ROR-gamma (Mus musculus) (UniProt P51450); test: qHTS for inhibitors of ROR gamma transcriptional activity; settings: Drosophila S2 Gal4-RORgamma UAS-luciferase reporter, 20 h; series mostly up to 53.6 µM; note: nearly all actives have a fitted effect of over 60% in size
In short: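 Stably transfected Drosophila Schneider cells are the test system, with ROR gamma fused to Gal4 and luciferase under UAS control; luminescence is read after 20 hr of 700 uM copper sulfate induction at ambient temperature.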
Potency is the fitted concentration of half-maximal effect.

Sequence of Nuclear receptor ROR-gamma (Mus musculus) (P51450 whole entry, looked up, the tested form may be a part): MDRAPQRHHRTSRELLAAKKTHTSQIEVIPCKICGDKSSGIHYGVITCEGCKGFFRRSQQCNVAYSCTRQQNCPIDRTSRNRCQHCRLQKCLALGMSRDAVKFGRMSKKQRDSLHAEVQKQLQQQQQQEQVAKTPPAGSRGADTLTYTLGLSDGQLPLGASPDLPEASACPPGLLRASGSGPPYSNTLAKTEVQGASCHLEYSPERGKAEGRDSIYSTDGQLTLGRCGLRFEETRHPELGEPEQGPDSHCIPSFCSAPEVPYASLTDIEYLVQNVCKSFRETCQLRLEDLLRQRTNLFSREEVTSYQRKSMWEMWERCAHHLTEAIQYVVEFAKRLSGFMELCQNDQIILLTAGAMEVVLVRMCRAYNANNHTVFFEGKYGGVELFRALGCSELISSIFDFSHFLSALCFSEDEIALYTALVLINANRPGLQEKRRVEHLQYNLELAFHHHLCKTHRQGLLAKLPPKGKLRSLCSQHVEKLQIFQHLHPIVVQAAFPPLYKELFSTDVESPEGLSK

Structure (SMILES) | Potency | activity change, negative = inhibition
O=C(CNC(=O)c1ccccc1)NCC(=O)OCc1ccc(Cl)cc1 | inactive | –
CC12CN(Cc3ccccc3)CC(C)(CN(Cc3ccccc3)C1)C2=NO | inactive | –
O=C1NCC(=O)N(Cc2ccccc2)/C1=C/c1ccccc1 | inactive | –
Cc1cccc(NC(=O)NC2(C)CCS(=O)(=O)C2)c1 (stereo not drawn) | inactive | –
O=S(=O)(NC1CC1)c1ccc(Cl)cc1 | – | 30.8% [at 1.91 µM]
OC(COc1ccc(F)cc1Cl)CN1CCc2ccccc2C1 (stereo not drawn) | inactive | –
CC/C(=N\NC(=O)c1ccccc1Cl)c1ccc(Br)s1 | 11.2 µM (active) | –
Oc1ccc(Br)cc1C=Nc1ccc2[nH]ncc2c1 | 11.2 µM (active) | –
COc1ccc(CNc2nccs2)cc1 | inactive | –
CC1=NN(C(=O)c2ccccc2Br)C(O)(c2cccnc2)C1 (stereo not drawn) | 5.62 µM (active) | –
Cc1cc(Oc2ccccc2)nc(N2CCOCC2)n1 | inactive | –
CC1(C)Oc2ccc3ccc(=O)oc3c2/C(=N/O)C1=O | inactive | –
CC(=O)Nc1ccc(S(=O)(=O)N(C)c2nc3ccccc3nc2Cl)cc1 | inactive | –
O=C(NCC(=O)N1CCC2(CC1)NCCc1[nH]cnc12)c1ccc(Br)cc1 | inactive | –
Cc1ccn2c(c1)nc(=O)c1cc(S(=O)(=O)N3CCC(C)CC3)ccc12 | inactive | –
Cc1cc(C)c2c(n1)nn1c(-n3ccnc3)cc(C)nc21 | 10 µM (active) | –
CN(C)c1ccc(S(=O)(=O)NCC(=O)NCC2CCCCC2)cc1[N+](=O)[O-] | inactive | –
COc1cccc(N(C(=O)CNC(=O)c2ccco2)C(C(=O)NC2CCCCC2)c2cccnc2)c1 (stereo not drawn) | inactive | –
CCCCN(C)CCCNC(=O)c1cc(-c2cccs2)nc2ccccc12 | inactive | –
COC(=O)Cc1cnc(NC(=O)CSc2nc(C(C)C)cc(=O)[nH]2)s1 | inactive | –
COc1ccc(NC(=O)NCCN2CCN(c3ccc(C)cc3)CC2)c(Cl)c1 | inactive | –
CC(=O)c1ccc(N2CCN(CC(=O)Nc3ccccc3N3CCOCC3)CC2)cc1 | inactive | –

Structure (SMILES) | Potency | activity change, negative = inhibition
CC1=C(C(N)=O)C(c2ccc(F)cc2)n2nc(CCCO)nc2N1 (stereo not drawn) | inactive | –
CCCc1cc(C(=O)N2CCCC(CO)(CCCc3ccccc3)C2)n(C)n1 (stereo not drawn) | inactive | –
Cc1cc(C)c2[nH]c(=O)c(CN(Cc3ccccc3)C(=S)NCCCN(C)C)cc2c1 | inactive | –
O=C(Nc1ccc(Cl)cc1)c1cccc(OC(=S)N2CCOCC2)c1 | inactive | –
Clc1ccc(CN2CCCCCC2)cc1Cl | inactive | –
CN(C)c1cccc(C(=O)N2CCC(n3nccc3NC(=O)C3CCOC3)CC2)c1 (stereo not drawn) | inactive | –
CCOC(=O)c1c(NC(=S)Nc2ccccc2)sc2c1CCN(C)C2 | inactive | –
COc1cccc(/C=N/Nc2ncc(C(F)(F)F)cc2Cl)c1O | 1.26 µM (active) | –
Cc1ccc(S(=O)Cc2ccc(C(=O)N3CCN(C4CCCCC4)CC3)o2)cc1 (stereo not drawn) | inactive | –
Cc1csc(=Nc2ccccc2)n1CCO | inactive | –
O=C1CSC(=S)N1c1ccc(Cl)c(Cl)c1 | inactive | –
COc1cc2c(cc1OC)CN(C(=O)c1cc(S(=O)(=O)N3CCCCC3)ccc1Cl)CC2 | inactive | –
CCCCC(CCC(=O)Nc1ccc(C(=O)OCC)cc1)C(=O)O (stereo not drawn) | inactive | –
O=C(CC(O)(C(F)(F)F)C(F)(F)F)Nc1ccc(Cl)c(Cl)c1 | 5.01 µM (active) | –
Cc1ccccc1C(=O)OC1OC(=O)C(Cl)=C1Nc1ccccc1 (stereo not drawn) | 11.2 µM (active) | –
Nc1ccccc1Sc1ccc(C(F)(F)F)cc1[N+](=O)[O-] | inactive | –
CCc1cccc(C)c1NS(=O)(=O)c1cc(Br)cnc1N | inactive | –
CCC(C)c1ccc(NC(=S)NCc2ccccn2)cc1 (stereo not drawn) | 2.51 µM (active) | –
COc1cc(NC(=S)N2CCCC(C)C2)cc(OC)c1OC (stereo not drawn) | inactive | –
CCCc1ccc(OCC(O)CN2CCN(C(=O)OCC)CC2)cc1 (stereo not drawn) | inactive | –
CCOC(=O)c1cc(C)nc(S(C)(=O)=O)c1C#N | 8.91 µM (active) | –
CC(C)c1nc2ccc(C(=O)O)cc2[nH]1 | 8.91 µM (active) | –

Structure (SMILES) | Potency | activity change, negative = inhibition
CC(C)c1ccc(C2C(C(=O)c3ccco3)=C(O)C(=O)N2CC2CCCO2)cc1 (stereo not drawn) | inactive | –
OCCNc1nc2ccccc2[nH]1 | inactive | –
O=C(C1CCN(Cc2ccc(Cl)cc2)CC1)N1CCN(Cc2ccc3c(c2)OCO3)CC1 | inactive | –
CN(CC(=O)Nc1ccccc1C(F)(F)F)C(=O)Cc1ccccc1F | inactive | –
Oc1ccccc1-c1cc(-c2ccc(Cl)cc2)n[nH]1 | 7.08 µM (active) | –
O=C(c1cccc(Cl)c1)N1CCN(Cc2ccccc2)CC1 | inactive | –
Nc1ccn(C2CC(O)C(CO)O2)c(=O)n1 (stereo not drawn) | inactive | –
Cc1cc(Br)ccc1NC(=S)NC1CCCC1 | 3.16 µM (active) | –
COCCCNc1nc2c(-c3cccc(C)c3)nnn2c2ccc(Cl)cc12 | inactive | –
O=C(O)CC/C(=C\c1cc2c(cc1Br)OCO2)c1nc2ccccc2s1 | inactive | –
CC(C)Oc1ccc(CCc2nnc(SCC(=O)O)n2-c2ccccc2)cc1 | inactive | –
Oc1ccc2ccccc2c1C=Nc1ccccc1 | inactive | –
Cc1ccc(-n2nc3c(c2NC(=O)c2ccc4c(c2)OCO4)CSC3)c(C)c1 | inactive | –
COc1ccc(/C=N/Nc2nc3ccccc3c(=O)[nH]2)cc1 | 11.2 µM (active) | –
CCc1c(C)c2ccc(OC3CCCCC3=O)cc2oc1=O (stereo not drawn) | inactive | –
CNC(=S)N1CCN(c2ccccn2)CC1 | inactive | –
CC(=O)Nc1ccc(NC(=O)CN2CCCC(C)C2)c(Cl)c1 (stereo not drawn) | inactive | –
COc1cc(C(=S)N2CCOCC2)cc(OC)c1OC(=O)c1ccc([N+](=O)[O-])cc1[N+](=O)[O-] | – | -8.5% [at 1.91 µM]
Cc1ccc(C)c(NC(=O)CCC(=O)NNC(=O)c2cccs2)c1 | inactive | –
CCOc1ccc(C(C(=O)NC2CCCC2)N(C(=O)c2snc(C(N)=O)c2N)C2CCCC2)cc1 (stereo not drawn) | inactive | –
O=C(c1ccccc1)N1N=C(c2ccccc2O)CC1c1ccc(Br)cc1 (stereo not drawn) | inactive | –
Cc1nc2ccccc2n1CC(=O)N/N=C/c1cccs1 | inactive | –

Structure (SMILES) | Potency | activity change, negative = inhibition
COc1ccccc1C(=O)Nc1cccc(C(=O)N2CCOCC2)c1 | inactive | –
CN1CCN(CCCCOc2cccc3ccccc23)CC1 | inactive | –
Cc1ccc(S(=O)(=O)N2CCN(C(=O)N3CCOCC3)CC2)c(C)c1 | inactive | –
Cc1ccc2sc(NNC(=O)c3ccc4c(c3)OCCO4)nc2c1C | 7.94 µM (active) | –
Cc1ccc(NC(=O)c2c(NC(=O)CCC(=O)O)sc3c2CCCCC3)cc1 | inactive | –
Cc1cccc(NC(=O)Nc2ccc(OCc3ccccc3)cc2)n1 | inactive | –
O=C(c1cccc(F)c1)N1CCC(O)(c2cccnc2)CC1 | inactive | –
CCOc1nc(NCCN2CCOCC2)nc(Nc2ccc(C)cc2)n1 | inactive | –
O=C(Nc1cccc([N+](=O)[O-])c1)N1CCc2ccccc2C1 | inactive | –
CC(=O)N1CC(=O)N(CC(=O)Nc2ccc(Br)cc2)C1=S | inactive | –
Cc1ccc(N(Cc2cc3ccccc3[nH]c2=O)C(=O)c2cccs2)cc1 | inactive | –
CN(c1ccccc1)S(=O)(=O)c1ccc(C(=O)NCCc2ccccc2)cc1 | inactive | –
O=C(O)CCn1c(O)c(C=C2N=c3ccccc3=N2)sc1=S | 0.794 µM (active) | –
Cc1cccc(NC(=S)N2CCC(c3nc4ccccc4s3)CC2)c1 | 12.6 µM (active) | –
CCOC(=O)N1CCN(C(=O)COCc2cc(-c3ccc4c(c3)OCO4)on2)CC1 | inactive | –
COCCCNC(=O)c1c(F)c(F)c(F)c(F)c1F | inactive | –
COc1ccc(NC(=O)CN2C(=O)COc3ccc(S(=O)(=O)N4CCOCC4)cc32)c(OC)c1 | inactive | –
Cn1cccc1/C=N/NC(=O)c1ccc(OC(F)(F)C(F)F)cc1 | 2 µM (active) | –
Cc1nc(-c2ccccc2)sc1-c1nc(-c2ccccc2)ncc1S(=O)(=O)c1ccccc1 | inactive | –
O=C(Cc1cccs1)N/N=C/c1ccc(OCc2ccccc2)cc1 | inactive | –
Cc1ccc(/C=N/NC(=S)NC2CCCCC2)o1 | 0.251 µM (active) | –
COC(=O)c1oc2ccc(Br)cc2c1NC(C)=O | inactive | –

Structure (SMILES) | Potency | activity change, negative = inhibition
COc1ccc(CC(=O)Nc2ccc(C(=O)NC(C)(C)C)cc2)cc1 | inactive | –
CC(NC(=O)Nc1ccccc1)C(c1cccs1)N1CCN(c2ccccc2)CC1 (stereo not drawn) | inactive | –
CC(C)=CCN1CCN(Cc2cc3ccccc3[nH]2)CC1CCO (stereo not drawn) | inactive | –
Cc1nnc(NC(=O)CSc2nccn2-c2cccc(C)c2C)s1 | 10 µM (active) | –
CCC(=O)c1ccc(OCC(=O)Nc2ccc3nc(C)sc3c2)cc1 | inactive | –
Cc1cccc2c1cnn2C(=O)CCC(=O)NC1CCCCC1 | inactive | –
CC(NC(=S)Nc1ccccc1)C1COc2ccccc2O1 (stereo not drawn) | 6.31 µM (active) | –
Cc1nc2ccc(C(=O)N/N=C/c3ccc(O)cc3)cc2[nH]1 | inactive | –
O=C(Cn1cc(/C=N/NC(=O)c2cccc(C(F)(F)F)c2)c2ccccc21)Nc1ccc(F)cc1 | 11.2 µM (active) | –
CCSc1nc(O)c(C(c2cccc(OC)c2)c2c(O)nc(SCC)[nH]c2=O)c(=O)[nH]1 | inactive | –
CCCn1c(C(O)c2ccc(OCC)cc2)nc2ccccc21 (stereo not drawn) | inactive | –
O=C(CN1CCN(c2cccc(Cl)c2)CC1)Nc1ccc(S(=O)(=O)N2CCOCC2)cc1 | inactive | –
C=CC(COCc1ccccc1)N(Cc1ccccc1)S(=O)(=O)c1ccccc1Br (stereo not drawn) | 7.94 µM (active) | –
C/C(=N\N(C)C)c1ccc(OCCOc2ccc([N+](=O)[O-])cc2)cc1 | inactive | –
CCC(C)NC(=O)c1nn(C)c(=O)c2ccccc12 (stereo not drawn) | inactive | –
COc1cc(C(=O)NC2CCN(Cc3ccccc3)CC2)cc(Cl)c1OC(C)C | inactive | –
Cc1ccc(N=Nc2c(C)[nH]n(-c3ccccc3)c2=O)cc1 | inactive | –
N#Cc1ccccc1NC(=O)c1ccc2c(c1)OCO2 | inactive | –
Cc1nnc(N/N=C/C2CC=CCC2)[nH]c1=O (stereo not drawn) | 11.2 µM (active) | –
O=C(CCCCCNC(=O)c1ccccc1)N/N=C/c1ccccc1 | inactive | –
